PubChem BioAssay (NCATS)
Where “and” joins values, the source holds several entries; their conditions need not be identical. Equal entries are not always repeated. Values without a mark were called inactive. Records with an inconclusive call do not appear. A call without a number means that no potency is given here. Calls of active or inactive are those of the source. Unless noted, calls come from the whole dose curve; as a rule, active = well fitted curve in the direction sought with a large enough effect; inconclusive = small, poorly fitted or top-dose-only effect, or another doubt; inactive = no such curve, though single readings can be large; an effect the other way counts as inactive or inconclusive.

Assays:
[1] = test system: NIH3T3; assay: qHTS assay to identify novel small-molecules to repurpose for Merkel cell carcinoma treatment (AID 1296009); conditions: MCC and control cell lines, CellTiter-Glo viability, 72 h; at 44.8 µM (top of the series) unless noted; note: nearly all actives have a fitted effect of over 60% in size; note: potency is the fitted concentration of half-maximal effect
Method in brief: (§1)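 72 hr, 37 degree celsius; NPC 8-pt / MIPE 11-pt dose response; compound pinned in DMSO; CellTiter-Glo, 10 min RT, luminescence; normalized to no-cell and DMSO controls.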

[2] = test system: UISO; assay: as above; conditions: MCC and control cell lines, CellTiter-Glo viability, 72 h; series mostly up to 46 µM
Method in brief: as §1

[3] = test system: WaGa; assay: as above; conditions: MCC and control cell lines, CellTiter-Glo viability, 72 h; series mostly up to 46 µM
Method in brief: as §1

[4] = test system: C33A; assay: Primary qHTS to identify gynecologic anti-cancer compounds using libraries of approved drugs and bioactive compounds (AID 1345084); conditions: Gynecologic cancer cell panel viability, ATPlite luminescence, 48 h; series mostly up to 57.5 µM; note: nearly all actives have a fitted effect of over 55% in size; note: potency is the fitted concentration of half-maximal effect
Method in brief: (§2)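 Cells, 1,000 per well, plated 16 h, then exposed 48 h at 37 C to compounds. Viability by ATPlite luminescence after 15 min at room temperature.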

[5] = test system: CAOV3; assay: as above; conditions: Gynecologic cancer cell panel viability, ATPlite luminescence, 48 h; series mostly up to 57.5 µM
Method in brief: as §2

[6] = test system: CASKI; assay: as above; conditions: Gynecologic cancer cell panel viability, ATPlite luminescence, 48 h; series mostly up to 57.5 µM
Method in brief: as §2

[7] = test system: Es-2; assay: as above; conditions: Gynecologic cancer cell panel viability, ATPlite luminescence, 48 h; series mostly up to 57.5 µM
Method in brief: as §2

[8] = test system: HeLa; assay: as above; conditions: Gynecologic cancer cell panel viability, ATPlite luminescence, 48 h; series mostly up to 57.5 µM
Method in brief: as §2

[9] = test system: JEG-3; assay: as above; conditions: Gynecologic cancer cell panel viability, ATPlite luminescence, 48 h; series mostly up to 57.5 µM
Method in brief: as §2

[10] = test system: OV90; assay: as above; conditions: Gynecologic cancer cell panel viability, ATPlite luminescence, 48 h; series mostly up to 57.5 µM
Method in brief: as §2

[11] = test system: PA-1; assay: as above; conditions: Gynecologic cancer cell panel viability, ATPlite luminescence, 48 h; series mostly up to 57.5 µM
Method in brief: as §2

[12] = test system: Tov-21-G; assay: as above; conditions: Gynecologic cancer cell panel viability, ATPlite luminescence, 48 h; series mostly up to 57.5 µM
Method in brief: as §2

[13] = test system: Tov112D; assay: as above; conditions: Gynecologic cancer cell panel viability, ATPlite luminescence, 48 h; series mostly up to 57.5 µM
Method in brief: as §2

[14] = test system: astro; assay: Drug repurposing screens with cells derived from glioblastoma tumor samples (AID 1345199); conditions: viability, ATP luminescence, 48 h; series mostly up to 45.9 µM; note: nearly all actives have a fitted effect of over 40% in size; note: potency is the fitted concentration of half-maximal effect
Method in brief: (§3)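 Four patient lines of CD133+ GBM neurospheres were screened at several concentrations; hits were retested in those lines plus three slower-growing GBM lines, using 48-hour treatment and ATP-based viability.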

[15] = test system: Hek293T; assay: Primary qHTS to identify gynecologic anti-cancer compounds using libraries of approved drugs and bioactive compounds (AID 1345084); conditions: Gynecologic cancer cell panel viability, ATPlite luminescence, 48 h, control line for the selectivity index; series mostly up to 57.5 µM; note: nearly all actives have a fitted effect of over 55% in size; note: potency is the fitted concentration of half-maximal effect
Method in brief: as §2

[16] = test system: SKOV3; assay: as above; conditions: Gynecologic cancer cell panel viability, ATPlite luminescence, 48 h; series mostly up to 57.5 µM
Method in brief: as §2

[17] = Drug repurposing screens with cells derived from glioblastoma tumor samples (AID 1345199); conditions: GBM patient neurospheres viability, ATP luminescence, 48 h; note: nearly all actives have a fitted effect of over 40% in size; note: potency is the fitted concentration of half-maximal effect
Method in brief: as §3

[18] = biological target: Nuclear receptor subfamily 1 group I member 2 (Rattus norvegicus) (UniProt Q9R1A7); assay: qHTS assay for small molecule activators of the rat pregnane X receptor (rPXR) signaling pathway (AID 651751; call rule not given here); conditions: rPXR reporter cells, luciferase (One-Glo), 24 h
[19] = qHTS assay for small molecule activators of the human pregnane X receptor (PXR) signaling pathway (AID 720659; call rule not given here)
[20] = at 45.9 µM (top of the series), tumour line B
[21] = at 45.9 µM (top of the series), tumour line D
[22] = at 46 µM (top of the series), tumour line A

Sequence of Nuclear receptor subfamily 1 group I member 2 (Rattus norvegicus) (Q9R1A7 whole entry, looked up): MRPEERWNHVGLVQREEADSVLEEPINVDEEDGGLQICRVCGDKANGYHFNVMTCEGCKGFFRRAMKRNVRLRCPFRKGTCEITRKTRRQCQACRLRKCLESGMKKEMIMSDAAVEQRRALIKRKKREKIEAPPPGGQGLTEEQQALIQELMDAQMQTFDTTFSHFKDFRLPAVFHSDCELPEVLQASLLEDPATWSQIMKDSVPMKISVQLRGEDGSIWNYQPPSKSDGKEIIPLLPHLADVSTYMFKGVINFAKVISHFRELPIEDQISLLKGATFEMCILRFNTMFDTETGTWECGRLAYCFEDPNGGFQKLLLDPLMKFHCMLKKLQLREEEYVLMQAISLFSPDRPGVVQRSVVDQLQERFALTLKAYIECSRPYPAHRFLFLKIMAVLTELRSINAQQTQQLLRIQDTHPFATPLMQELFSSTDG

SMILES: CCC(COC(=O)c1cc(OC)c(OC)c(OC)c1)(c1ccccc1)N(C)C (stereo not drawn)
- outcome [1]: inactive
- Potency [2]: inactive
- Potency [3]: inactive
- Potency [4]: inactive
- Potency [5]: inactive
- Potency [6]: inactive
- Potency [7]: inactive
- Potency [8]: inactive
- Potency [9]: inactive
- Potency [10]: inactive
- Potency [11]: inactive
- Potency [12]: inactive
- Potency [13]: inactive
- Potency [14]: inactive

SMILES: NCC(CC(=O)O)c1ccc(Cl)cc1 (stereo not drawn)
- activity change, negative = cytotoxicity [2]: -4.03% [at 0.597 µM]
- activity change, negative = cytotoxicity [3]: -6.81% [at 0.597 µM]
- activity change, negative = cytotoxicity [4]: 1.19% [at 0.462 µM]
- activity change, negative = cytotoxicity [5]: 8.76% [at 0.462 µM]
- activity change, negative = cytotoxicity [6]: 17.3% [at 0.462 µM]
- activity change, negative = cytotoxicity [7]: 4.42% [at 0.462 µM]
- activity change, negative = cytotoxicity [8]: 8.44% [at 0.462 µM]
- activity change, negative = cytotoxicity [15]: -3.58% [at 0.462 µM]
- activity change, negative = cytotoxicity [9]: -6.96% [at 0.462 µM]
- activity change, negative = cytotoxicity [10]: 19.2% [at 0.462 µM]
- activity change, negative = cytotoxicity [11]: 5.78% [at 0.462 µM]
- activity change, negative = cytotoxicity [16]: 1.02% [at 0.462 µM]
- activity change, negative = cytotoxicity [12]: 5.93% [at 0.462 µM]
- activity change, negative = cytotoxicity [13]: -1.06% [at 0.462 µM]
- activity, negative = cell killing [17, 20]: -0.559%
- activity, negative = cell killing [17, 21]: -15.2%
- activity, negative = cell killing [17, 22]: -26.1%

SMILES: CC(=O)Nc1cc([As](=O)(O)O)ccc1O
- outcome [1]: inactive
- Potency [2]: inactive
- Potency [3]: inactive
- Potency [4]: inactive
- Potency [5]: inactive
- Potency [6]: inactive
- Potency [7]: inactive
- Potency [8]: inactive
- Potency [9]: inactive
- Potency [10]: inactive
- Potency [11]: inactive
- Potency [16]: inactive
- Potency [12]: inactive
- Potency [13]: inactive
- activity, negative = cell killing [17, 20]: -26.4%
- activity, negative = cell killing [17, 21]: -5.27%
- Potency [14]: inactive

SMILES: CCOP(=S)(OCC)Oc1cc(C)nc(C(C)C)n1
- Potency [2]: inactive
- Potency [3]: inactive
- Potency [4]: inactive
- Potency [5]: inactive
- Potency [6]: inactive
- Potency [7]: inactive
- Potency [8]: inactive
- Potency [15]: inactive
- Potency [9]: inactive
- Potency [10]: inactive
- Potency [11]: inactive
- Potency [16]: inactive
- Potency [12]: inactive
- Potency [13]: inactive
- activity, negative = cell killing [17, 20]: -12.9%
- activity, negative = cell killing [17, 21]: 4.41%
- activity, negative = cell killing [17, 22]: -24.4%
- max response [18]: 3.69% and 1.39%

SMILES: O=C1NCN(c2ccccc2)C12CCN(CC1COc3ccccc3O1)CC2 (stereo not drawn)
- Potency [2]: inactive
- Potency [3]: inactive
- Potency [4]: inactive
- Potency [5]: inactive
- Potency [6]: inactive
- Potency [7]: inactive
- Potency [8]: inactive
- Potency [15]: inactive
- Potency [9]: inactive
- Potency [10]: inactive
- Potency [11]: inactive
- Potency [16]: inactive
- Potency [12]: inactive
- Potency [13]: inactive
- activity, negative = cell killing [17, 20]: -6.74%
- Potency ([17]; tumour line A): 12.6 µM (active)
- Potency [14]: inactive

SMILES: CC(CCc1ccccc1)NC(C)C(O)c1ccc(O)cc1 (stereo not drawn)
- Potency [2]: inactive
- Potency [3]: inactive
- Potency [4]: inactive
- Potency [5]: inactive
- Potency [6]: inactive
- Potency [7]: inactive
- Potency [8]: inactive
- Potency [15]: inactive
- Potency [16]: inactive
- Potency [12]: inactive
- Potency [13]: inactive
- activity, negative = cell killing [17, 20]: -9.92%
- activity, negative = cell killing [17, 21]: 2.61%
- Potency ([17]; tumour line A): 14.1 µM (active)
- Potency [14]: inactive

SMILES: N[C@@H](Cc1ccc(N(CCCl)CCCl)cc1)C(=O)O
- Potency [2]: 13.3 µM (active) and 13.2 µM (active)
- Potency [3]: 4.22 µM (active) and 5.26 µM (active)
- Potency [4]: inactive
- Potency [8]: inactive
- Potency [15]: inactive
- Potency [9]: inactive
- Potency [16]: inactive
- Potency [12]: inactive
- max response [18]: 1.48% and 0.994%

SMILES: O=c1[nH]c2ccccc2n1C1CCN(CCCC(c2ccc(F)cc2)c2ccc(F)cc2)CC1
- Potency [7]: inactive
- Potency [8]: inactive
- Potency [15]: inactive
- Potency [9]: inactive
- Potency [11]: inactive
- Potency [12]: inactive
- Potency [13]: inactive
- Potency ([17]; tumour line A): 2.82 µM (active)
- Potency ([17]; tumour line B): 8.91 µM (active)
- Potency ([17]; tumour line D): 5.62 µM (active)
- Potency [14]: 17.8 µM (active)
- outcome [19]: inactive

SMILES: Fc1ccc(C(OCCN2CCN(CCCc3ccccc3)CC2)c2ccc(F)cc2)cc1
- Potency [2]: 23.7 µM (active)
- Potency [3]: 8.41 µM (active)
- Potency [9]: inactive
- Potency [10]: 22.4 µM (active)

SMILES: C[C@]12CCC(=O)C(O)=C1CC[C@@H]1[C@@H]2CC[C@]2(C)C(=O)CC[C@@H]12
- Potency [2]: inactive
- Potency [3]: inactive
- Potency [4]: inactive
- Potency [5]: inactive
- Potency [6]: inactive
- Potency [7]: inactive
- Potency [8]: inactive
- Potency [15]: inactive
- Potency [10]: inactive
- Potency [11]: inactive
- Potency [16]: inactive
- Potency [12]: inactive
- Potency [13]: inactive
- max response [18]: 2.3%

SMILES: CC1NCCOC1c1ccccc1 (stereo not drawn)
- Potency [2]: inactive
- Potency [3]: inactive
- Potency [4]: inactive
- Potency [6]: inactive
- Potency [7]: inactive
- Potency [8]: inactive
- Potency [15]: inactive
- Potency [9]: inactive
- Potency [10]: inactive
- Potency [11]: inactive
- Potency [16]: inactive
- Potency [12]: inactive
- Potency [13]: inactive
- activity, negative = cell killing [17, 20]: -0.55%
- activity, negative = cell killing [17, 21]: 7.64%
- activity, negative = cell killing [17, 22]: -23.4%

SMILES: CO[C@]12CC[C@@]3(C[C@@H]1[C@](C)(O)C(C)(C)C)[C@@H]1Cc4ccc(O)c5c4[C@@]3(CCN1CC1CC1)[C@H]2O5
- Potency [2]: 24.1 µM (active)
- Potency [14]: 31.6 µM (active)

SMILES: Clc1ccc(COC(Cn2ccnc2)c2ccc(Cl)cc2Cl)cc1 (stereo not drawn)
- Potency [2]: 15 µM (active)
- Potency [3]: inactive
- Potency [15]: inactive
- Potency [9]: inactive
- Potency [10]: 17.8 µM (active)
- Potency [16]: 28.2 µM (active)
- Potency ([17]; tumour line A): 2.24 µM (active)
- Potency ([17]; tumour line D): 12.6 µM (active)
